Experimental data from PubChem BioAssay (NCATS).
Inconclusive results are not listed. Calls of active or inactive are those of the source. Calls follow the shape of the dose curve; as a rule, active = well fitted curve in the direction sought with a large enough effect; inconclusive = small, poorly fitted or top-dose-only effect, or another doubt; inactive = no such curve, though single readings can be large; an effect the other way counts as inactive or inconclusive.

Legend:
CRL-7250 = normal cell line; assay: Cytotoxic Profiling of Annotated Libraries Using Quantitative High-Throughput Screening (AID 1296008); settings: Five cell lines viability, CellTiter-Glo ATP luminescence, 48-72 h; max response: active compounds read low; also: nearly all actives have a fitted effect of over 60% in size; as to max response: % is scaled to controls: 0 for no effect and ±100 for the full control effect
Procedure, shortened: (§1)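 Cytotoxicity was measured as CellTiter-Glo ATP luminescence, read after 10 min at room temperature. Compound treatment of the cells lasted 48 or 72 hr at 37 degrees Celsius in a qHTS format.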

HEK293 = assay: as above; settings: Five cell lines viability, CellTiter-Glo ATP luminescence, 48-72 h; max response: active compounds read low
Procedure, shortened: as §1

HaCat [1] = assay: as above; settings: Five cell lines viability, CellTiter-Glo ATP luminescence, 48-72 h; max response: active compounds read low
Procedure, shortened: as §1

KB-3-1 = assay: as above; settings: Five cell lines viability, CellTiter-Glo ATP luminescence, 48-72 h; max response: active compounds read low
Procedure, shortened: as §1

NIH3T3 [2] = assay: as above; settings: Five cell lines viability, CellTiter-Glo ATP luminescence, 48-72 h; max response: active compounds read low
Procedure, shortened: as §1

HACAT [3] = assay: qHTS assay to identify novel small-molecules to repurpose for Merkel cell carcinoma treatment (AID 1296009); settings: MCC and control cell lines, CellTiter-Glo viability, 72 h; at 44.8 µM (top of the series) unless noted; also: nearly all actives have a fitted effect of over 60% in size
Procedure, shortened: (§2)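 72 hr, 37 degree celsius; NPC 8-pt / MIPE 11-pt dose response; compound pinned in DMSO; CellTiter-Glo, 10 min RT, luminescence; normalized to no-cell and DMSO controls.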

NIH3T3 [4] = assay: as above; settings: MCC and control cell lines, CellTiter-Glo viability, 72 h; at 44.8 µM (top of the series) unless noted
Procedure, shortened: as §2

C33A = assay: Primary qHTS to identify gynecologic anti-cancer compounds using libraries of approved drugs and bioactive compounds (AID 1345084); settings: Gynecologic cancer cell panel viability, ATPlite luminescence, 48 h; series mostly up to 57.5 µM; also: nearly all actives have a fitted effect of over 55% in size; also: potency is read from the fitted curve at half-maximal effect
Procedure, shortened: (§3)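 Cells, 1,000 per well, were allowed to settle for 16 h at 37 C before compound addition. Five concentrations were tested for 48 h, and viability was read by ATPlite luminescence after 15 min at room temperature.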

CAOV3 = assay: as above; settings: Gynecologic cancer cell panel viability, ATPlite luminescence, 48 h; series mostly up to 57.5 µM
Procedure, shortened: as §3

CASKI = assay: as above; settings: Gynecologic cancer cell panel viability, ATPlite luminescence, 48 h; series mostly up to 57.5 µM
Procedure, shortened: as §3

Es-2 = assay: as above; settings: Gynecologic cancer cell panel viability, ATPlite luminescence, 48 h; series mostly up to 57.5 µM
Procedure, shortened: as §3

HeLa = assay: as above; settings: Gynecologic cancer cell panel viability, ATPlite luminescence, 48 h; series mostly up to 57.5 µM
Procedure, shortened: as §3

Hek293T = assay: as above; settings: Gynecologic cancer cell panel viability, ATPlite luminescence, 48 h, control line for the selectivity index; series mostly up to 57.5 µM
Procedure, shortened: as §3

JEG-3 = assay: as above; settings: Gynecologic cancer cell panel viability, ATPlite luminescence, 48 h; series mostly up to 57.5 µM
Procedure, shortened: as §3

OV90 = assay: as above; settings: Gynecologic cancer cell panel viability, ATPlite luminescence, 48 h; series mostly up to 57.5 µM
Procedure, shortened: as §3

PA-1 = assay: as above; settings: Gynecologic cancer cell panel viability, ATPlite luminescence, 48 h; series mostly up to 57.5 µM
Procedure, shortened: as §3

CC(C)C1(O)C=C2C(=O)CC3C(C)(C(=O)O)CCCC3(C)C2CC1 (stereo not given)
inactive: max response (CRL-7250) 3.97% | max response (HEK293) 0.541% | outcome (HaCat [1]) | max response (KB-3-1) -0.238% | outcome (NIH3T3 [2]) | outcome (HACAT [3]) | outcome (NIH3T3 [4]) | Potency (C33A) | Potency (CAOV3) | outcome (CASKI) | Potency (Es-2) | Potency (HeLa) | Potency (Hek293T) | Potency (JEG-3) | Potency (OV90) | Potency (PA-1)

C=C(C)[C@@H]1CC[C@]2(C(=O)O)CC[C@]3(C)C(CCC4[C@]5(C)C(CC[C@]43C)C(C)(C)[C@@H](O)[C@@H]5C(=O)O)C12 (stereo not given in full)
inactive: outcome (CRL-7250) | max response (HEK293) -0.322% | outcome (HaCat [1]) | outcome (KB-3-1) | outcome (NIH3T3 [2]) | outcome (HACAT [3]) inactive [at 17.4 µM] | outcome (NIH3T3 [4]) inactive [at 17.4 µM] | Potency (C33A) | Potency (CAOV3) | outcome (CASKI) | Potency (Es-2) | Potency (HeLa) | Potency (Hek293T) | Potency (JEG-3) | Potency (OV90) | Potency (PA-1)

COc1cc(C2CC(=O)Nc3c2cc(Br)c2ccccc32)cc(OC)c1OC (stereo not given)
inactive: outcome (CRL-7250) | max response (HEK293) 1.49% | outcome (HaCat [1]) | outcome (KB-3-1) | outcome (NIH3T3 [2]) | outcome (HACAT [3]) | outcome (NIH3T3 [4]) | Potency (C33A) | Potency (CAOV3) | outcome (CASKI) | Potency (Es-2) | Potency (HeLa) | Potency (Hek293T) | Potency (JEG-3) | Potency (OV90) | Potency (PA-1)

c1cc(-c2cc(C3CCNCC3)[nH]n2)ccn1
inactive: max response (CRL-7250) -3.47% | max response (HEK293) -20.2% | outcome (HaCat [1]) | max response (KB-3-1) 2.66% | outcome (NIH3T3 [2]) | outcome (HACAT [3]) inactive [at 17.4 µM] | outcome (NIH3T3 [4]) inactive [at 17.4 µM] | Potency (C33A) | Potency (CAOV3) | outcome (CASKI) | Potency (Es-2) | Potency (HeLa) | Potency (Hek293T) | Potency (JEG-3) | Potency (OV90) | Potency (PA-1)

CC1(C)CCC2(C(=O)O)CCC3(C)C(=CCC4C5(C)CCC(O)C(C)(CO)C5C(O)CC43C)C2C1 (stereo not given)
inactive: max response (CRL-7250) -7.98% | max response (HEK293) 4.6% | outcome (HaCat [1]) | max response (KB-3-1) 4.19% | outcome (NIH3T3 [2]) | outcome (HACAT [3]) inactive [at 17.4 µM] | outcome (NIH3T3 [4]) inactive [at 17.4 µM] | Potency (C33A) | Potency (CAOV3) | outcome (CASKI) | Potency (Es-2) | Potency (HeLa) | Potency (Hek293T) | Potency (JEG-3) | Potency (OV90) | Potency (PA-1)

C[C@@H]1O[C@@H](O[C@H]2[C@H](Oc3cc(O)c(C(=O)CCc4ccc(O)cc4)c(O)c3)O[C@H](CO)[C@@H](O)[C@@H]2O)[C@H](O)[C@H](O)[C@H]1O
inactive: max response (CRL-7250) 2.09% | max response (HEK293) -1.52% | outcome (HaCat [1]) | outcome (KB-3-1) | outcome (NIH3T3 [2]) | outcome (HACAT [3]) | outcome (NIH3T3 [4]) | Potency (C33A) | Potency (CAOV3) | outcome (CASKI) | Potency (Es-2) | Potency (HeLa) | Potency (Hek293T) | Potency (JEG-3) | Potency (OV90) | Potency (PA-1)

COc1cc(/C=C/C(=O)OC[C@H]2O[C@@H](OC3CC(C)=C(C(=O)O)C(C)(C)C3)[C@H](O)[C@@H](O)[C@@H]2O)cc(OC)c1O (stereo not given in full)
inactive: max response (CRL-7250) -3.13% | max response (HEK293) -1.71% | outcome (HaCat [1]) | outcome (KB-3-1) | outcome (NIH3T3 [2]) | outcome (HACAT [3]) inactive [at 17.4 µM] | outcome (NIH3T3 [4]) inactive [at 17.4 µM] | Potency (C33A) | Potency (CAOV3) | outcome (CASKI) | Potency (Es-2) | Potency (HeLa) | Potency (Hek293T) | Potency (JEG-3) | Potency (OV90) | Potency (PA-1)

CNC(C)C(=O)NC(C(=O)N1CCCC1C(=O)Nc1cccc2ncccc12)C(C)C (stereo not given)
active: Potency (CAOV3) 10 µM
inactive: outcome (CRL-7250) | max response (HEK293) 4.04% | outcome (HaCat [1]) | max response (KB-3-1) 2.7% | outcome (NIH3T3 [2]) | outcome (HACAT [3]) | outcome (NIH3T3 [4]) | Potency (C33A) | outcome (CASKI) | Potency (Es-2) | Potency (HeLa) | Potency (Hek293T) | Potency (JEG-3) | Potency (OV90) | Potency (PA-1)

OC[C@H]1O[C@@H](OCc2ccccc2)[C@H](O[C@@H]2OC[C@@H](O)[C@H](O)[C@H]2O)[C@@H](O)[C@@H]1O
inactive: outcome (CRL-7250) | max response (HEK293) 0.407% | outcome (HaCat [1]) | outcome (KB-3-1) | outcome (NIH3T3 [2]) | outcome (HACAT [3]) inactive [at 17.4 µM] | outcome (NIH3T3 [4]) inactive [at 17.4 µM] | Potency (C33A) | Potency (CAOV3) | outcome (CASKI) | Potency (Es-2) | Potency (HeLa) | Potency (Hek293T) | Potency (JEG-3) | Potency (OV90) | Potency (PA-1)

OC[C@@]1(O)CO[C@H](OC[C@H]2O[C@@H](OC(CCCCc3ccc(O)cc3)CCc3ccc(O)cc3)[C@H](O[C@H]3OC[C@](O)(CO)[C@H]3O)[C@@H](O)[C@@H]2O)[C@@H]1O (stereo not given in full)
inactive: max response (CRL-7250) -11.2% | max response (HEK293) -13.7% | outcome (HaCat [1]) | max response (KB-3-1) 2.31% | outcome (NIH3T3 [2]) | outcome (HACAT [3]) inactive [at 17.4 µM] | outcome (NIH3T3 [4]) inactive [at 17.4 µM] | Potency (C33A) | Potency (CAOV3) | outcome (CASKI) | Potency (Es-2) | Potency (HeLa) | Potency (Hek293T) | Potency (JEG-3) | Potency (OV90) | Potency (PA-1)
